Usually AC50 stands for the midpoint of the concentration-response curve, whichever way the signal moves.

Calls of active or inactive are those of the source. Rule for the calls: active = hit-call score of the fitted dose curve at least 0.9, where 1 is the maximum; inactive = score below 0.9.

From PubChem BioAssay (EPA / NIEHS) come the findings set out here.

One test can be described thus: APR_HepG2_StressKinase_72hr: Apredica 72-hour HepG2 Assay for Stress Kinase (AID 2282921). As to conditions: HepG2 stress kinase (phospho-c-Jun) imaging, actives raise or lower the signal. In a few lines: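 Stress kinase signal reflects nuclear phospho-c-Jun staining in fixed, permeabilized cells exposed 72 h to compound at 0.39–200 uM; DMSO-normalized, fitted for increases or decreases.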
For `CC(C)CCCCCCOC(=O)c1ccc(C(=O)OCCCCCCC(C)C)c(C(=O)OCCCCCCC(C)C)c1`, the compound was classed as inactive.
The same measure, in the same setting: the value for `O=C(CCCCCCCCc1cccnc1)N1CCC(C=C(c2ccccc2)c2ccccc2)CC1` was “inactive”.
Consider `COCCOc1cc2cc(C(=O)NC3CCN(C(C)C)CC3)n(CC(=O)Nc3ccc(Cl)cn3)c2cn1`, for which the compound was called inactive.
Still for that read-out and setting: the value for `CCCCC(CC)COC(=O)CCCCCCCCC(=O)OCC(CC)CCCC` (stereo not given) was “inactive”.
Still for that read-out and setting: with `CCCCCCCCO` the entry was “inactive”; with `Cn1c(=O)cc(Oc2ccc(F)cc2F)c2cnc(NCC(C)(C)O)nc21`, “inactive”.
Regarding `O=C(O)CCN(C1(C(=O)NO)CCCC1)S(=O)(=O)c1ccc(Oc2ccc(F)cc2)cc1`, the compound was called inactive.
On the same count and under the same terms, with `Nc1nc2ncc(CNc3ccc(C(=O)N[C@@H](CCC(=O)O)C(=O)O)cc3)nc2c(=O)[nH]1` the entry was “inactive”.
As to `CC(C)c1cccc(C(C)C)c1N1C(=O)c2ccc(O)cc2C1=O`, the AC50 was 6.1 µM (active).
For the compound `CCOC(=O)COc1ccc2c(c1)CC(NCC(O)c1cccc(Cl)c1)CC2` (stereo not given), the compound was classed as inactive.
On the same count and under the same terms, the value for `O=c1[nH]c2ccc(S(=O)CCN3CCC(Cc4ccc(F)cc4)CC3)cc2o1` (stereo not given) was “inactive”.
Same read-out and setting: with `COc1ccc2sc(C(=O)Nc3nnn[nH]3)c(OC(C)C)c2c1` the entry was “inactive”; with `CC(C)=CCC/C(C)=C/CO`, “inactive”.
Still for that read-out and setting: the value for `CC1(C)C(=O)N(Br)C(=O)N1Br` was “inactive”; that for `COc1ccc(/C=C/S(=O)(=O)NC(=O)c2ccc(C)cc2Cl)cc1` was “inactive”.
As for `Cc1ccc(N)cc1O`, the call was inactive.
Regarding `Nc1cccc(N)c1`, the compound was called inactive.
The same measure, in the same setting: the value for `COC(=O)c1ccccc1O` was “inactive”; that for `CCCCC(CC)COC(=O)c1ccc(C(=O)OCC(CC)CCCC)cc1` (stereo not given) was “inactive”; that for `CC/C(=C\C(=N/O)C(N)=O)C(C)[N+](=O)[O-]` (stereo not given) was “inactive”.
Same read-out and setting: with `O=C(NS(=O)(=O)/C=C/c1ccccc1)c1ccc(F)cc1Cl` the entry was “inactive”.
Same read-out and setting: with `CCOCCO` the entry was “inactive”.
Regarding `CC[C@H]1OC(=O)[C@H](C)[C@@H](O[C@H]2C[C@@](C)(OC)[C@@H](O)[C@H](C)O2)[C@H](C)[C@@H](O[C@@H]2O[C@H](C)C[C@H](N(C)C)[C@H]2O)[C@](C)(O)C[C@@H](C)C(=O)[C@H](C)[C@@H](O)[C@]1(C)O`, the call was inactive.
On the same count and under the same terms, the value for `CC[C@H]1CC[C@H](NCc2cc3c(cc2OC)[C@H]2C[C@H]2C(=O)N3C)[C@H](c2ccccc2)N1` was “inactive”; that for `CC(C)CCO` was “inactive”; that for `CNCc1ccc(NC(=O)c2c[nH]c3c2C(=O)CCC3)cc1` was “inactive”.
Take `CC(C)CC(C)(O)C#CC(C)(O)CC(C)C` (stereo not given): the compound was classed as inactive.
Still for that read-out and setting: with `C1=CCCC=CCCC=CCC1` the entry was “inactive”; with `CCCCCCc1ccc(O)cc1O`, “inactive”.
Still for that read-out and setting: the value for `CN(C)c1ccc(Cc2ccc(N(C)C)cc2)cc1` was “inactive”.

The nature of the next test: APR_HepG2_StressKinase_24hr: Apredica 24-hour HepG2 Assay for Stress Kinase (AID 2282922). As to conditions: HepG2 stress kinase (phospho-c-Jun) imaging, actives raise or lower the signal. The method in brief:
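Read-out: phospho-c-Jun immunofluorescence (Cy3 secondary) quantified by high-content imaging at 20x, nuclei defined by Hoechst 33342. Human HepG2 liver cells dosed 24 hr, 0.39–200 uM, DMSO 0.5% v/v; gain or loss of signal fitted relative to DMSO.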
`CC(C)CCCCCCOC(=O)c1ccc(C(=O)OCCCCCCC(C)C)c(C(=O)OCCCCCCC(C)C)c1`: the compound was called inactive.
Same read-out and setting: with `O=C(CCCCCCCCc1cccnc1)N1CCC(C=C(c2ccccc2)c2ccccc2)CC1` the entry was “inactive”.
Same read-out and setting: the value for `COCCOc1cc2cc(C(=O)NC3CCN(C(C)C)CC3)n(CC(=O)Nc3ccc(Cl)cn3)c2cn1` was “inactive”.
Still for that read-out and setting: the value for `CCCCC(CC)COC(=O)CCCCCCCCC(=O)OCC(CC)CCCC` (stereo not given) was “inactive”; that for `CCCCCCCCO` was “inactive”.
In the case of `Cn1c(=O)cc(Oc2ccc(F)cc2F)c2cnc(NCC(C)(C)O)nc21`, the outcome was inactive.
Same read-out and setting: with `O=C(O)CCN(C1(C(=O)NO)CCCC1)S(=O)(=O)c1ccc(Oc2ccc(F)cc2)cc1` the entry was “inactive”; with `Nc1nc2ncc(CNc3ccc(C(=O)N[C@@H](CCC(=O)O)C(=O)O)cc3)nc2c(=O)[nH]1`, “inactive”.
For `CC(C)c1cccc(C(C)C)c1N1C(=O)c2ccc(O)cc2C1=O`, the AC50 was 8.52 µM (active).
For the compound `CCOC(=O)COc1ccc2c(c1)CC(NCC(O)c1cccc(Cl)c1)CC2` (stereo not given), the call was inactive.
On to `O=c1[nH]c2ccc(S(=O)CCN3CCC(Cc4ccc(F)cc4)CC3)cc2o1` (stereo not given), for which the outcome was inactive.
Same read-out and setting: with `COc1ccc2sc(C(=O)Nc3nnn[nH]3)c(OC(C)C)c2c1` the entry was “inactive”.
On the same count and under the same terms, with `CC(C)=CCC/C(C)=C/CO` the entry was “inactive”.
In the case of `CC1(C)C(=O)N(Br)C(=O)N1Br`, the result was inactive.
Regarding `COc1ccc(/C=C/S(=O)(=O)NC(=O)c2ccc(C)cc2Cl)cc1`, the call was inactive.
In the case of `Cc1ccc(N)cc1O`, the call was inactive.
Still for that read-out and setting: the value for `Nc1cccc(N)c1` was “inactive”; that for `COC(=O)c1ccccc1O` was “inactive”; that for `CCCCC(CC)COC(=O)c1ccc(C(=O)OCC(CC)CCCC)cc1` (stereo not given) was “inactive”.
Still for that read-out and setting: the value for `CC/C(=C\C(=N/O)C(N)=O)C(C)[N+](=O)[O-]` (stereo not given) was “inactive”; that for `O=C(NS(=O)(=O)/C=C/c1ccccc1)c1ccc(F)cc1Cl` was “inactive”; that for `CCOCCO` was “inactive”.
For `CC[C@H]1OC(=O)[C@H](C)[C@@H](O[C@H]2C[C@@](C)(OC)[C@@H](O)[C@H](C)O2)[C@H](C)[C@@H](O[C@@H]2O[C@H](C)C[C@H](N(C)C)[C@H]2O)[C@](C)(O)C[C@@H](C)C(=O)[C@H](C)[C@@H](O)[C@]1(C)O`, the call was inactive.
Take `CC[C@H]1CC[C@H](NCc2cc3c(cc2OC)[C@H]2C[C@H]2C(=O)N3C)[C@H](c2ccccc2)N1`: the outcome was inactive.
On the same count and under the same terms, with `CC(C)CCO` the entry was “inactive”; with `CNCc1ccc(NC(=O)c2c[nH]c3c2C(=O)CCC3)cc1`, “inactive”.
Same read-out and setting: the value for `CC(C)CC(C)(O)C#CC(C)(O)CC(C)C` (stereo not given) was “inactive”.
For the compound `C1=CCCC=CCCC=CCC1`, the result was inactive.
As for `CCCCCCc1ccc(O)cc1O`, the concentration at half-maximal activity (AC50) is 158 µM (active).
Take `CN(C)c1ccc(Cc2ccc(N(C)C)cc2)cc1`: the outcome was inactive.
